# D2 ag-1: agonists of human D2 dopamine receptor; HEK293 T-REx D2 cells, calcium flux agonist mode; P14416; AID 485358; actives 0.53% (n = 340,000); activation, % at 2 µM;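 active means activation over 3 SD above normal in the single-dose calcium agonist read, cut at about 30% in these data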; further: 0% is about no effect
# Target sequence (P14416 whole entry, looked up): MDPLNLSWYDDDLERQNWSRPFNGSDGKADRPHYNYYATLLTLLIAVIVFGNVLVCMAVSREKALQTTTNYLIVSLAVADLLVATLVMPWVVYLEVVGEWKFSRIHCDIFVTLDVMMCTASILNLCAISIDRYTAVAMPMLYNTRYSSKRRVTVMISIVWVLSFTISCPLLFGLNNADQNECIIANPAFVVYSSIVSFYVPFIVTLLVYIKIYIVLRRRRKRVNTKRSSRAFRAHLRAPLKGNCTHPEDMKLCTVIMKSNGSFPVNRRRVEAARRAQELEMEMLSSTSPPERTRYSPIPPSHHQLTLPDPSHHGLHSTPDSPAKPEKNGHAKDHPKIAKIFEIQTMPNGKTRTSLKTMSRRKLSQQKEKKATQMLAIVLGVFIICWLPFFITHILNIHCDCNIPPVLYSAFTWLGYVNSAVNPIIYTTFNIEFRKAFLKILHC
#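 HEK293 Trex D2 cells, tetracycline-induced, o/n 30 C 5% CO2; no-wash Ca dye, RT 30–90 min; 10-cycle baseline, 23 nl cpd added, kinetic Ca read 180 s; agonist hits = positive Ca response.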
# D2 PAM-1: D2 dopamine receptor (human) potentiation; P14416; HEK293 T-REx D2, calcium flux, EC20 dopamine potentiation; potentiation, % at 10 µM; actives 0.34% (n = 340,000);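 active means potentiation over 3 SD above the plate norm, cut at about 30% in these data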; further: 0% is about no effect
#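 Calcium flux readout, no-wash dye, 1 read/s. Inducible HEK293 Trex D2 line, overnight 30 C. Compound alone 180 s (agonist flags), then EC20 dopamine, another 180 s to score potentiation.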
# D2 antagonist: antagonists of human D2 dopamine receptor. P14416. HEK293 TREx D2 cells, calcium flux, dopamine EC80. inhibition, % at 10 µM. actives 2% (n = 340,000). AID 485344; in the data active means inhibition above about 30%; inactive means below that, where a call was filed; further: 0% is about no effect
#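 Overnight-induced (tetracycline, 30 C) HEK293 T-REx cells carrying force-coupled D2 receive a no-wash calcium dye, then compound, then EC80 dopamine at 180 s; signals are read kinetically throughout.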
# D2 ag-2: human D2 receptor agonism in beta-arrestin assay; P14416; DiscoveRx PathHunter D2 beta-arrestin, luminescence, 90 min; 100% = 57 uM dopamine signal; activation, % (concentration not given with the values); actives 0.084% (n = 360,000); in the data active means activation above about 40%; inconclusive means between about 15% and that limit
#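 Agonist mode: compounds alone added to overnight-plated D2 PathHunter cells for 90 min at 37 C, with 57 uM final dopamine (EC100) defining full response. Beta-arrestin recruitment detected by chemiluminescent reagent, read after 1 h at ambient temperature.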
# D2 PAM-2: human D2 receptor positive allosteric modulation; P14416; DiscoveRx D2 beta-arrestin cells, luminescence, 90 min; 100% = 57 uM dopamine signal; potentiation, % (test concentration not listed); actives 0.23% (n = 360,000); in the data active means potentiation above about 50%; inconclusive means mostly about 30% to 49%
#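 PathHunter beta-arrestin assay in DiscoveRx D2 cells. Compounds were added with an EC20 of dopamine (50 nM final) for 90 min at 37 deg C. Luminescence was read 1 h after detection reagent, with 57 uM dopamine as the EC100 control.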
# D3 arrestin ag: D3 receptor agonism confirmed, beta-arrestin readout; Potency, µM (titrated, usually from 76.9 µM), without a hit: top-dose activation, actives largely listed as activators; DiscoveRx D3 beta-arrestin cells, luminescence, 90 min; actives 4% (n = 2,300); AID 720506; shares compounds with D2 ag-1;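 further: potency means the concentration at half of the fitted maximal effect; 100% = dopamine control response; nearly all actives have a fitted effect of over 70% in size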
# D2 ag-3: D2 receptor agonism, beta-arrestin counterscreen. Potency, µM (top dose mostly 76.9 µM), without a hit: top-dose activation, most hits filed as activators. shares compounds with D2 ag-1. DiscoveRx PathHunter D2 beta-arrestin, luminescence, 90 min; response scale: percent relative to full dopamine signal. actives 5.9% (n = 2,300); further: potency means the concentration at half of the fitted maximal effect; % of control where 0% means no effect; nearly all actives have a fitted effect of over 70% in size
# Numbers without * were called inactive; ? = inconclusive; · = no result given. The list is not random: actives were taken first. Their share in the collection is about 2.4%. Unless noted, the call rests on the fitted dose curve; in most records, active means well fitted activation curve with a large enough effect; inconclusive means small, poorly fitted or top-dose-only effect; inactive means flat fitted curve, though single readings scatter.
SMILES,D2 ag-1,D2 PAM-1,D2 antagonist,D2 ag-2,D2 PAM-2,D3 arrestin ag,D2 ag-3
COc1ccc(-c2noc(CNC(=O)c3ccco3)n2)cc1,0.6,6.3,·,·,·,·,·
CC(C)c1ccc(OCC(O)CN2CCN(c3ccccc3)CC2)cc1 (stereo not given),54.1*,-26.2,78.3*,?,-7.9,-4.2%,?
Cc1cc(-c2cccs2)c2c(N)c(C(=O)c3ccc4c(c3)OCO4)sc2n1,40.7*,-3.8,-10.8,-12.5,22.1,-1.8%,-3.4%
O=C(CCN1CCN(c2ccccc2)CC1)N/N=C/c1ccccc1O,79.2*,-23.2,91.3*,6.8,-10.6,-22.1%,?
CCOC(=O)C1CCN(Cc2cnc(NC(=O)OC)s2)CC1,60.3*,-13.3,18.3,8.3,-21.5,-2.2%,8.1%
O=C(NC1CCN(C(=O)Nc2cccc(Cl)c2)CC1)C1CCCCC1,0.4,0.2,7.4,-1.6,-4.8,·,·
COc1ccc(NC(=O)C(NC(=O)/C=C\c2ccc3c(c2)OCO3)c2ccccc2)cc1 (stereo not given),0.6,-22.1,·,·,·,·,·
O=C(Nc1cccc(Cl)c1)c1ccc(F)c(S(=O)(=O)NCc2ccc3c(c2)OCO3)c1,-1.6,-1.1,2.0,5.1,-8.4,3.2%,4.4%
O=C(CCc1ccccc1)NCc1nc2cccnc2n1Cc1ccc(F)cc1,-1.1,16.6,·,·,·,·,·
CCOC(=O)c1ccc(NC(=O)C(CC)Sc2nc3ncccc3o2)cc1 (stereo not given),2.0,4.3,·,·,·,·,·
CCCN(CCC)CCCNC(=O)CC(C(=O)N1CCc2ccccc21)n1ccnc1 (stereo not given),8.0,-17.1,-11.0,1.6,2.5,-16.7%,-2.0%
O=C(O)CNC(=O)c1ccccc1Br,3.6,6.2,39.8*,0.8,-0.9,-7.3%,-0.6%
Cc1cccc(CSc2nnc([C@@H]3CCCN3C(=O)OC(C)(C)C)o2)c1,-1.2,0.0,35.6*,-3.0,-31.4,-0.9%,-4.6%
OCC1(Cc2ccc(Cl)cc2)CCN(CCCc2ccccc2)CC1,77.6*,-10.5,69.1*,40.6*,-0.1,-4.6%,?
CCOC(=O)c1ccc(NC(=O)CN2CCN(C(=O)c3ccco3)CC2)cc1,79.6*,-5.8,67.4*,?,21.4,22.4µM*,?
CCOC(=O)c1ccc(-n2cccc2/C=C2\NC(=O)NC2=O)cc1,-0.6,-14.2,7.0,·,·,2.3%,1.9%
Oc1c(C(c2ccccc2Cl)N2CCCC2)sc2nc(-c3ccco3)nn12 (stereo not given),-3.0,6.1,·,·,·,·,·
O=S(=O)(NCC(c1cccnc1)N1CCN(c2ccccc2)CC1)c1cccs1 (stereo not given),15.0,-8.0,-18.0,9.3,9.2,-3.8%,4.1%
COc1ccc(C(=O)/C=C/c2cc(OC)c(O)c(OC)c2)c(F)c1,25.5,-0.1,33.3*,-3.8,-27.4,3.1%,-5.9%
O=C(CCN1CCN(c2ccccc2)CC1)N/N=C/c1ccc(O)c(O)c1O,83.0*,-23.8,78.1*,11.4,6.8,?,31.6µM*
COc1cccc2sc(N3CCN(C(=O)c4ccc([N+](=O)[O-])o4)CC3)nc12,0.5,-7.5,-1.7,10.1,21.2,·,·
Cc1nc(SCc2cccc(F)c2)[nH]c(=O)c1C#N,·,·,·,-2.0,3.2,-3.1%,-2.8%
O=C1CC(=C2c3ccccc3-c3ccccc32)C(=O)N1CCCCN1CCN(c2ccccc2)CC1,73.5*,-16.4,43.9*,12.9,-13.0,8.1%,22.9%
CCC(=O)Nc1ccc(C(=O)n2nc(C)cc2C)cc1,0.7,14.6,-26.0,-2.9,1.5,·,·
COC(=O)C1CCN(Cc2cn(Cc3ccccc3)nc2-c2cc3ccccc3o2)CC1,36.6*,-12.9,13.3,-1.4,-10.6,-9.3%,8.0%
SMILES,D2 ag-1,D2 PAM-1,D2 antagonist,D2 ag-2,D2 PAM-2,D3 arrestin ag,D2 ag-3
COc1ccc(NC(=O)c2cc(S(=O)(=O)N3CCCC(C)C3)cn2C)c(OC)c1 (stereo not given),-1.9,5.3,·,·,·,·,·
CC(CCN1CCN(c2ccccn2)CC1)c1ccccc1 (stereo not given),73.7*,-19.3,62.7*,?,4.4,?,?
CC(=O)N1c2c(cc(Br)cc2S(=O)(=O)NCc2ccccc2)CC1C (stereo not given),-3.1,·,-0.4,3.6,-8.5,·,·
CSc1nc2sc3c(c2c(=O)n1-c1ccc(F)c(Cl)c1)CCN(C(C)=O)C3,-1.0,0.6,·,·,·,·,·
Cc1cccn2c(=O)c(C(=O)N3CCN(c4ccccc4)CC3)cnc12,6.3,8.5,·,·,·,·,·
COc1cn(CC(=O)Nc2ccccc2)c(CN2CCCCC2)cc1=O,0.0,-10.1,·,·,·,·,·
COc1ccccc1NC(=O)CN1CCN(C(=O)c2ccco2)CC1,·,·,·,6.8,-20.9,?,12.9%
Cc1nc(/N=C(\N)NC(=O)c2ccccc2)nc2ccccc12,0.0,7.0,-12.4,-0.1,-17.2,·,·
CCCN1C(=O)C2(c3ccccc31)c1c(oc3ccccc3c1=O)C(=O)N2CCO (stereo not given),-1.3,3.3,·,·,·,·,·
O=C(c1ccco1)N1CCN(CC(O)COc2ccc3oc4ccccc4c3c2)CC1 (stereo not given),49.6*,-18.6,39.9*,?,8.6,35.5µM*,50.1µM*
c1ccc(CCN=C2CCCc3c2[nH]c2ccccc32)cc1,76.5*,-22.9,58.1*,12.6,8.1,?,?
CCCc1cc(=O)[nH]c(SCC(=O)NC2CCCCCCC2)n1,·,·,·,-1.5,-4.8,·,·
COc1ccc(CN2CCN(C(=O)c3ccco3)CC2)cc1OC,86.0*,-23.0,59.8*,83.8*,?,?,15.8µM*
COc1ccccc1NS(=O)(=O)c1cc([N+](=O)[O-])ccc1N/N=C/c1c(C)[nH]c2ccccc12,19.3,15.3,-25.6,-16.1,-16.5,-42.7%,-14.2%
CCCN(Cc1nnc(-c2cccs2)o1)C(=O)CN1C(=O)NC2(CCC(C)CC2)C1=O (stereo not given),0.1,12.9,2.1,-3.8,-0.3,·,·
CC(C)c1ccccc1-n1cc[nH]c1=S,1.9,5.4,-16.1,-3.2,-10.8,·,·
CCOc1ccccc1N1CCN(Cc2c(C)n(C)n(-c3ccccc3)c2=O)CC1,30.7*,-24.6,84.6*,-3.5,-6.8,-10.3%,1.3%
COc1ccc(Cl)cc1C(=O)NCCCN1CCOCC1,-0.3,-3.1,-14.3,0.6,-11.1,·,·
COc1cccc(CN2CCN(C3CCN(c4ccccc4F)CC3)CC2CCO)c1 (stereo not given),3.2,-22.6,8.1,-2.4,-16.4,·,·
Fc1ccccc1N1CCN(Cc2cnc(Cl)s2)CC1,·,·,·,52.4*,?,?,3.16µM*
CCCN1C(=O)c2ccccc2CC1(C)C(=O)NC1CCCCC1 (stereo not given),-0.3,4.8,·,·,·,·,·
COc1ccc(CN2CCN(C(=O)c3ccco3)CC2)cc1OCc1ccccc1,82.8*,-16.2,70.8*,?,0.3,?,17.8µM*
CCOc1ccc(NC(=O)CC2C(=O)OCCN2CC)cc1 (stereo not given),-0.6,17.1,·,·,·,·,·

# Source: PubChem (National Center for Advancing Translational Sciences (NCATS))
